Activity calls are given as the source filed them.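 How the source made its calls, unless noted: active means normalized viability below 100% at a tested concentration; inactive means the rest.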
Assays:
[1] = stimulators of nuclear beta-catenin in C2C12, primary screen, imaging, WNT3A-conditioned medium, mouse C2C12, NPC library (AID 1117326; in the data active means nuclear beta-catenin stimulation mostly above about 4.2%, no sharp cut-off; inactive means mostly below about 10%); conditions: stronger effect = higher value
[2] = stimulators of insulin release from INS-1E, primary screen, cell-based, 5 mM glucose, NPC library (AID 1117329;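 active means compound raises insulin release from rat beta cells at 5 mM glucose, no numeric limit stated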); conditions: rat INS-1E insulin secretion, at 10 µM, stronger effect = higher value
[3] = growth inhibition of GSK3B-pretreated HCT116 cells – cell-based, CellTiter-Glo, 0.2 to 20 µM (AID 1117336;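 active means compounds lowering colon cancer cell viability after pretreatment blocking the GSK3B kinase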); conditions: HCT116 viability after GSK3B inhibitor, at 20 µM, stronger effect = higher value
[4] = inhibition of endothelial tube formation, primary screen, imaging, VEGF stimulated, CD31 staining, tube area, NPC library (AID 1117340;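 active means compound that reduces growth-factor-driven endothelial tube area in a mixed cell culture, no cutoff stated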); conditions: VEGF-stimulated ADSC/ECFC co-culture, at 10 µM, stronger effect = higher value
[5] = glucagon-like peptide 1 release enhancers, primary assay, NCI-H716 cell line, NPC library (AID 1117341;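 active means compound raises GLP1 secretion from the human gut endocrine cells, with no numeric limit stated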); conditions: NCI-H716 cells, at 10 µM, stronger effect = higher value
[6] = HCT116 colon cancer cell growth inhibition, primary screen, CellTiter-Glo luminescence, NPC library (AID 1117342;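 active means compounds that lower survival of HCT116 colon cancer cells in the luminescence readout, no numeric limit stated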); conditions: at 20 µM (top of the series)
[7] = CellTiter-Glo luminescent readout of SW480 viability loss, NPC library primary (AID 1117343;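 active means compounds that lower viability of the colon cancer cells in the luminescence readout, with no numeric limit stated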); conditions: CellTiter-Glo luminescence; at 20 µM (top of the series) unless noted
[8] = decreased DLD-1 cellular survival, CellTiter-Glo luminescent readout, NPC compound collection, primary HTS (AID 1117346;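 active means compounds that lower survival of DLD-1 colon cancer cells in the luminescence readout, no cutoff given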); conditions: DLD-1 viability, CellTiter-Glo luminescence; at 20 µM (top of the series)
[9] = ovarian cancer cell viability with rucaparib, profiling panel, oncology-focused library, rucaparib conditional (AID 1508598); conditions: patient-derived ovarian cancer cells, CellTiter-Glo viability, 144 h, stronger effect = lower value
[10] = target: NAD(+) hydrolase SARM1 (Homo sapiens) (UniProt Q6SZW1); experiment: SARM1 TIR NADase inhibitors, cell lysate, NAD-Glo luminescence (AID 1508614;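 active means compound whose remaining NAD level is above about 45 nM, limit read from the data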); conditions: SAM-TIR HEK293T lysate NADase, at 1 µM, stronger effect = higher value
NAD(+) hydrolase SARM1 (Homo sapiens), sequence (Q6SZW1 whole entry, looked up): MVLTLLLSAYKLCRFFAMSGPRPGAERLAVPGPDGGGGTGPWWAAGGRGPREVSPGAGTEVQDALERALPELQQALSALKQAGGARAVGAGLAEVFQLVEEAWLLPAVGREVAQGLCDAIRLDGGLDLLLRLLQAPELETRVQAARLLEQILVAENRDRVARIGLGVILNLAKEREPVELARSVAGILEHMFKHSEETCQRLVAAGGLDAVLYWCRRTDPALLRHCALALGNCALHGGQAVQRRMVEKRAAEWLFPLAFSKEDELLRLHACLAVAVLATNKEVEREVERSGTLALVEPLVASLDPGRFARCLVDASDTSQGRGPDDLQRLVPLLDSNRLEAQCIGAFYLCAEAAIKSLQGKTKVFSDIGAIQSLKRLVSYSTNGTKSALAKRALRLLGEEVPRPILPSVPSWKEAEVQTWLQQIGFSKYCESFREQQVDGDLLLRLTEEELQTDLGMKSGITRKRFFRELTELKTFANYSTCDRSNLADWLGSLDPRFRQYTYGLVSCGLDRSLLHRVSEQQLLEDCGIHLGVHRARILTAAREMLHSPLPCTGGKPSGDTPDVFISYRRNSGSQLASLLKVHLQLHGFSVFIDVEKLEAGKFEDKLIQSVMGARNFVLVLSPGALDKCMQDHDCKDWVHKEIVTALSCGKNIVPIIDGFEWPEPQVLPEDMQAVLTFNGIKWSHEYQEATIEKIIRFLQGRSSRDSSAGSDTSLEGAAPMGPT

[11] = survival rescue of mitochondrial mutant cells in low glucose, primary screen, MELAS cybrids, Rieske KO mouse fibroblasts, CellTiter-Glo (AID 1508586);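 further: z relative to plate mean and SD of compound and empty wells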
[12] = phospholipid biosynthesis inhibitors in animal cells, primary screen, cell-based, LOPAC library, screen 4 (AID 1347384; call rule not given here); conditions: phospholipid biosynthesis inhibition screen, at 10 µM

O=c1[nH]c(=O)n([C@H]2CCCO2)cc1F
0.4%: nuclear beta-catenin stimulation ([1]; stimulation, at 2 µM)
inactive: nuclear beta-catenin stimulation ([1]; at 10 µM) 0.6% | insulin secretion stimulation [2] -1.4% | viability decrease [3] 6% | tube area decrease [4] 3.6% | GLP1 secretion stimulation [5] -1.7% | inhibition of viability [6] 16% | viability decrease (inhibition) [7] 13.4% | viability decrease (inhibition) [8] 11.5% | viability ([9]; at 0.000305 µM, OCI-C5x cells, with rucaparib 10 µM, 100% = cells with rucaparib alone) 106% | viability ([9]; at 0.000305 µM, OCI-C5x cells, without rucaparib) 122% | viability ([9]; at 0.000305 µM, OCI-P5x cells, with rucaparib 20 µM, 100% = cells with rucaparib alone) 115% | viability ([9]; at 0.000305 µM, OCI-P5x cells, without rucaparib) 110% | viability ([9]; at 0.00122 µM, OCI-C5x cells, with rucaparib 10 µM, 100% = cells with rucaparib alone) 119% | viability ([9]; at 0.00122 µM, OCI-C5x cells, without rucaparib) 122% | viability ([9]; at 0.00122 µM, OCI-P5x cells, with rucaparib 20 µM, 100% = cells with rucaparib alone) 106% | viability ([9]; at 0.00122 µM, OCI-P5x cells, without rucaparib) 107% | viability ([9]; at 0.00488 µM, OCI-C5x cells, with rucaparib 10 µM, 100% = cells with rucaparib alone) 103% | viability ([9]; at 0.00488 µM, OCI-C5x cells, without rucaparib) 127% | viability ([9]; at 0.00488 µM, OCI-P5x cells, without rucaparib) 106% | viability ([9]; at 0.0195 µM, OCI-C5x cells, with rucaparib 10 µM, 100% = cells with rucaparib alone) 107% | viability ([9]; at 0.0195 µM, OCI-C5x cells, without rucaparib) 121% | viability ([9]; at 0.0781 µM, OCI-C5x cells, with rucaparib 10 µM, 100% = cells with rucaparib alone) 104% | viability ([9]; at 0.0781 µM, OCI-C5x cells, without rucaparib) 112% | viability ([9]; at 0.0781 µM, OCI-P5x cells, with rucaparib 20 µM, 100% = cells with rucaparib alone) 106% | viability ([9]; at 0.0781 µM, OCI-P5x cells, without rucaparib) 107% | viability ([9]; at 1.25 µM, OCI-C5x cells, with rucaparib 10 µM, 100% = cells with rucaparib alone) 110% | viability ([9]; at 1.25 µM, OCI-C5x cells, without rucaparib) 115% | viability ([9]; at 5 µM, OCI-C5x cells, with rucaparib 10 µM, 100% = cells with rucaparib alone) 133% | viability ([9]; at 5 µM, OCI-C5x cells, without rucaparib) 111%
active: viability ([9]; at 0.00488 µM, OCI-P5x cells, with rucaparib 20 µM, 100% = cells with rucaparib alone) 96% | viability ([9]; at 0.0195 µM, OCI-P5x cells, with rucaparib 20 µM, 100% = cells with rucaparib alone) 94.8% | viability ([9]; at 0.0195 µM, OCI-P5x cells, without rucaparib) 99.2% | viability ([9]; at 0.313 µM, OCI-C5x cells, with rucaparib 10 µM, 100% = cells with rucaparib alone) 31.7% | viability ([9]; at 0.313 µM, OCI-C5x cells, without rucaparib) 24.1% | viability ([9]; at 0.313 µM, OCI-P5x cells, with rucaparib 20 µM, 100% = cells with rucaparib alone) 47.7% | viability ([9]; at 0.313 µM, OCI-P5x cells, without rucaparib) 16.2% | viability ([9]; at 1.25 µM, OCI-P5x cells, with rucaparib 20 µM, 100% = cells with rucaparib alone) 97.8% | viability ([9]; at 1.25 µM, OCI-P5x cells, without rucaparib) 97.2% | viability ([9]; at 5 µM, OCI-P5x cells, with rucaparib 20 µM, 100% = cells with rucaparib alone) 87.8% | viability ([9]; at 5 µM, OCI-P5x cells, without rucaparib) 94.3%

C#C[C@]1(O)CC[C@H]2[C@@H]3CCc4cc(OC5CCCC5)ccc4[C@H]3CC[C@@]21C
0.5%: nuclear beta-catenin stimulation ([1]; stimulation, at 2 µM)
active: nuclear beta-catenin stimulation ([1]; at 10 µM) 54.3% | viability decrease [3] 102% | tube area decrease [4] 46.9% | GLP1 secretion stimulation [5] 32.5% | inhibition of viability [6] 101% | viability decrease (inhibition) [7] 145% | viability decrease (inhibition) [8] 105%
inactive: insulin secretion stimulation [2] 0.3% | remaining NAD [10] 10 nM

Clc1cc(Cl)c(OCC#CI)cc1Cl
21.7%: nuclear beta-catenin stimulation ([1]; stimulation, at 2 µM)
inactive: insulin secretion stimulation [2] 9.6% | GLP1 secretion stimulation [5] -0.7%
active: nuclear beta-catenin stimulation ([1]; at 10 µM) 62.3% | viability decrease [3] 93.8% | tube area decrease [4] 106% | inhibition of viability [6] 92% | viability decrease (inhibition) [7] 100% | viability decrease (inhibition) [8] 98.1%
-0.965: z-score ([11]; MELAS cybrid survival, CellTiter-Glo 48 h, stronger effect = higher value)
8.41: z-score ([11]; Rieske KO mouse fibroblast survival, CellTiter-Glo 72 h)

COc1cc(O)c(C(=O)c2ccccc2)cc1S(=O)(=O)O
inactive: nuclear beta-catenin stimulation ([1]; at 10 µM) -0.8% | insulin secretion stimulation [2] -1.1% | viability decrease [3] -7.35% | tube area decrease [4] -4.4% | GLP1 secretion stimulation [5] -0.7% | inhibition of viability [6] -1.4% | viability decrease (inhibition) [7] -19.9% | viability decrease (inhibition) [8] 4.15% | remaining NAD [10] 10 nM
0.1%: nuclear beta-catenin stimulation ([1]; stimulation, at 2 µM)

Nc1c[n+](N2CCOCC2)no1
inactive: nuclear beta-catenin stimulation ([1]; at 10 µM) 0.4% | insulin secretion stimulation [2] -1.7% | viability decrease [3] 15.5% | tube area decrease [4] -10.8% | GLP1 secretion stimulation [5] -2.6% | inhibition of viability [6] -13.8% | viability decrease (inhibition) [8] 20.6% | outcome [12]
active: viability decrease (inhibition) [7] 66.6%
-0.3%: nuclear beta-catenin stimulation ([1]; stimulation, at 2 µM)
